Consider 23 molecules from PubChem BioAssay (NCATS).

Each structure is given as a SMILES string. Several values for one entry are separate records, joined by “and”; a condition that tells them apart may be missing. Equal values may be shown once. Inconclusive results are not listed. More than one record can exist for a structure, and the calls need not agree. Unmarked numbers belong to inactive results. Activity calls are given as the source filed them. Calls follow the shape of the dose curve; as a rule, active = well fitted inhibition curve with a large enough effect; inconclusive = small, poorly fitted or top-dose-only effect; inactive = flat fitted curve, though single readings scatter.
% is scaled to controls: 0 for no effect and ±100 for the full control effect; potency is read from the fitted curve at half-maximal effect.

In this assay the test system is CRL-7250. Kind of assay: Cytotoxic Profiling of Annotated Libraries Using Quantitative High-Throughput Screening (AID 1296008). Also: nearly all actives have a fitted effect of over 60% in size. The following applies: Five cell lines viability, CellTiter-Glo ATP luminescence, 48-72 h; max response: stronger effect = lower value. The procedure, abridged:
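Cells exposed to compounds for 48 or 72 hr at 37 degrees Celsius. Viability read as ATP-coupled luminescence with CellTiter-Glo after 10 min at room temperature.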
A general note: ATP-based viability assays read luminescence as a measure of living cells.
As for `CCOc1cc(N)c(Cl)cc1C(=O)NCC1CN(Cc2ccc(F)cc2)CCO1` (stereo not drawn), the outcome was inactive.
Same read-out and setting: the value for `CCC(=O)O[C@]1(C(=O)SCF)[C@H](C)C[C@H]2[C@@H]3C[C@H](F)C4=CC(=O)C=C[C@]4(C)[C@@]3(F)[C@@H](O)C[C@@]21C` was “inactive”.
Take `Cc1oc(=O)oc1CN1CCN(c2cc3c(cc2F)c(=O)c(C(=O)O)c2n3C(C)S2)CC1` (stereo not drawn): the max response is -3.57% and 1.83%.
Same read-out and setting: the value for `NC1(c2ccc(-c3nc4ccn5c(=O)[nH]nc5c4cc3-c3ccccc3)cc2)CCC1` was -3.3%.
Regarding `C[C@@H](CN1CC(=O)NC(=O)C1)N1CC(=O)NC(=O)C1`, the Potency was 0.148 µM (active) and the max response is 0.572%.
For the molecule `OC(Cn1cncn1)(Cn1cncn1)c1ccc(F)cc1F`, the max response was 2.49% and -1.86%.
Consider `O=NN(CCCl)C(=O)NC1CCCCC1`, for which the max response was 4.87% and the result was inactive.
In the same order, the values of `Clc1ccccc1CN1CCc2sccc2C1` are -20.6% and “inactive”.
With `Cn1c(=O)c2c(ncn2CC(O)CO)n(C)c1=O` (stereo not drawn), the max response was 2.57% and -3.36%.
As to `Cc1cccc(N(C)C(=S)Oc2ccc3ccccc3c2)c1`, the max response was -5.5% and the molecule was called inactive.
Regarding `CN(CCOc1ccc(CC2SC(=O)NC2=O)cc1)c1ccccn1` (stereo not drawn), the max response was 0.739%.
`COC(c1ccccc1)(c1ccccc1)[C@H](Oc1nc(C)cc(C)n1)C(=O)O`: the molecule was classed as inactive.
Consider `CCc1cc(C(N)=S)ccn1`, for which the max response is -4.32% and -3.13%.
The same measure, in the same setting: the value for `COCCCOc1cc(C[C@@H](C[C@H](N)[C@@H](O)C[C@H](C(=O)NCC(C)(C)C(N)=O)C(C)C)C(C)C)ccc1OC` was -2.04%.
`CCN(C)C(=O)Oc1cccc([C@H](C)N(C)C)c1`: the max response is -5.92% and -3.92%.
Same read-out and setting: the value for `CCn1cc(C(=O)O)c(=O)c2cc(F)c(N3CCNCC3)nc21` was -4.45% and -16.8%; that for `CC[C@H](NC(C)C)[C@H](O)c1ccc(O)c2[nH]c(=O)ccc12` was 0.158% and -0.536%.
Regarding `CC(C)OC(=O)C(C(=O)OC(C)C)=C1SC=CS1`, the call was inactive.
Take `COc1ccc(-c2ccc3cc(C(=O)O)ccc3c2)cc1C12CC3CC(CC(C3)C1)C2`: the max response was 1.82% and 2%.
With `CCOC(=O)c1ccc(OC(=O)CCCCCN=C(N)N)cc1`, the max response is 1.52% and the outcome was inactive.
With `O=S(=O)(c1cccc2cnccc12)N1CCCNCC1`, the molecule was called inactive.
Turning to `CNC1CCCN(c2c(F)cc3c(=O)c(C(=O)O)cn(C4CC4)c3c2OC)C1` (stereo not drawn), the max response is -2.7%.
In the case of `COc1ccc2c(c1)c(CC(=O)OCC(=O)O)c(C)n2C(=O)c1ccc(Cl)cc1`, the max response is -1.43% and 4.64%.
